The values that follow come from PubChem BioAssay (EPA / NIEHS).

The nature of assay [1]: ATG_E_Box_CIS: Attagene CIS-FACTORIAL HepG2 Assay for human Enhancer Box (E-box) (AID 2282936). As to conditions: HepG2 E-box cis-reporter transcription, actives raise or lower the signal. In a few lines:
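DMSO served as negative control and baseline for bidirectional fitting. Human hepatoma HepG2 cells, transiently transfected with cis-reporter constructs, were dosed 24 h; reporter mRNA read by RT-PCR and capillary electrophoresis.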

Assay [2] can be described thus: ATG_M_61_CIS: Attagene CIS-FACTORIAL HepG2 Assay for M61 Transcription Factor (Internal Marker) (AID 2282937). As to conditions: HepG2 Attagene CIS-FACTORIAL M61 internal marker reporter; actives raise or lower the signal. The method, boiled down: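 Endogenous transcription factor activity in HepG2 is read through transiently transfected cis-element reporter units. After 24 h dosing, RNA undergoes reverse transcription, PCR and primer extension with 6-FAM before capillary electrophoresis; DMSO-referenced bidirectional fit.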

Assay [3] in a line: ATG_EGR_CIS: Attagene CIS-FACTORIAL HepG2 Assay for human Early Growth Response 1 (EGR1) (AID 2282938). As to conditions: HepG2 Attagene CIS-FACTORIAL EGR reporter mRNA; actives raise or lower the signal. In a few lines: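 Activity is taken as induction or loss of reporter mRNA versus DMSO, fitted bidirectionally. Transcripts from cis-regulated reporter units in transiently transfected HepG2 were measured after 24 h by RT-PCR with capillary electrophoresis.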

A short description of assay [4]: ATG_ERE_CIS: Attagene CIS-FACTORIAL HepG2 Assay for Estrogen Response Element (ERE) (AID 2282940). Particulars: HepG2 ERE cis-reporter, Attagene RNA transcript; actives raise or lower the signal. The method, boiled down:
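HepG2 cells transiently transfected with multiplexed cis-element reporter units, measuring endogenous transcription factor activity; ERE reporter mRNA quantified after 24 h exposure by RT-PCR, fluorescent labelling, HpaI digestion and capillary electrophoresis. Bidirectional change versus DMSO.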

Assay [5] in a line: ATG_Ets_CIS: Attagene CIS-FACTORIAL HepG2 Assay for human Erythroblast Transformation Specific (ETS) (AID 2282941). As to conditions: HepG2 ETS cis-reporter transcription, actives raise or lower the signal. In a few lines: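 After transient cis-reporter transfection, HepG2 cells receive test chemical for 24 h. Reporter mRNA levels, measured by RT-PCR and capillary electrophoresis fluorescence, are analysed bidirectionally relative to the DMSO baseline.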

The target in assay [6] is Hepatocyte nuclear factor 3-beta (Homo sapiens) (UniProt Q9Y261). The assay is described as follows: ATG_FoxA2_CIS: Attagene CIS-FACTORIAL HepG2 Assay for human Forkhead box A2 (FOXA2) (AID 2282942). As to conditions: HepG2 cis-reporter transcription factor activity, 24 h; actives raise or lower the signal. In a few lines:
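Reporter transcript induction is measured by fluorescence after capillary electrophoresis of RT-PCR products from HepG2 cells exposed 24 h. Cis-regulated reporter units report endogenous factor activity; curves fitted both directions against DMSO.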

Assay [7] can be described thus: ATG_FoxO_CIS: Attagene CIS-FACTORIAL HepG2 Assay for human Forkhead box O (FoxO) (AID 2282943). Particulars: HepG2 Attagene cis-reporter, FoxO element, mRNA; actives raise or lower the signal. The method, boiled down:
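HepG2, transient MRTU transfection (cis element, endogenous TFs). Dose 24 h. TriZol RNA → oligo(dT) RT → PCR → 6-FAM primer extension → HpaI cut → CE. Gain/loss vs DMSO.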

Assay [8] can be described thus: ATG_GATA_CIS: Attagene CIS-FACTORIAL HepG2 Assay for human GATA Binding Protein (AID 2282944). As to conditions: HepG2 GATA cis-element reporter, Attagene multiplex mRNA; actives raise or lower the signal. In a few lines: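 HepG2 cells transiently transfected with multiplexed cis-element reporter units measure endogenous GATA activity; after 24 h compound exposure, reporter mRNA quantified by RT-PCR and capillary electrophoresis. Changes fitted in both directions vs DMSO.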

Assay [9] is described as follows: ATG_GLI_CIS: Attagene CIS-FACTORIAL HepG2 Assay for human Zinc Finger Protein GLI1 (AID 2282945). As to conditions: HepG2, Attagene cis-factorial reporter mRNA, GLI element; actives raise or lower the signal. The method, boiled down:
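Bidirectional curve fits relative to DMSO, using reporter mRNA levels from RT-PCR plus capillary electrophoresis. Cells were HepG2 transiently carrying cis-regulated reporter constructs, harvested 24 h after dosing.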

For assay [10], the target named is Bile acid receptor (Homo sapiens) (UniProt Q96RI1). In words: ATG_IR1_CIS: Attagene CIS-FACTORIAL HepG2 Assay for human Nuclear Receptor Subfamily 1 Group H Member 4 (NR1H4), IR1 submotif (AID 2282946). Particulars: IR1 reporter transcription, actives raise or lower the signal. In a few lines: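 Cells (human HepG2) carry transiently transfected cis-promoter reporter transcription units. Compounds are incubated 24 h, total RNA is reverse-transcribed and amplified, and labelled fragments are resolved by capillary electrophoresis. Curves use DMSO as baseline.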

Assay [11] can be described thus: ATG_GRE_CIS: Attagene CIS-FACTORIAL HepG2 Assay for human Glucocorticoid Response Elements (GRE) (AID 2282947). Particulars: HepG2 GRE cis-reporter, Attagene multiplex mRNA; actives raise or lower the signal. The method, boiled down:
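Assay uses human hepatoma HepG2 cells transfected with cis-promoter reporter units, exposed 24 h. mRNA from reporters detected by RT-PCR plus capillary electrophoresis; DMSO serves as negative control and baseline.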

Assay [12] in a line: ATG_ISRE_CIS: Attagene CIS-FACTORIAL HepG2 Assay for human Interferon Regulatory Factor 1 (IRF1) binding to an Interferon-Stimulated Response Element (ISRE) (AID 2282948). Particulars: HepG2 ISRE cis-reporter (Attagene), mRNA transcription readout; actives raise or lower the signal. The method, boiled down: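 Quantitation relies on labelled RT-PCR fragments separated by capillary electrophoresis. Human HepG2 cells bearing cis-promoter reporter constructs were treated 24 h; DMSO served as baseline for bidirectional fitting.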

Assay [13] in a line: ATG_M_32_CIS: Attagene CIS-FACTORIAL HepG2 Assay for M32 Transcription Factor (Internal Marker) (AID 2282949).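 Further: background control marker of the multiplexed CIS panel rather than a real target.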 Particulars: HepG2 Attagene cis-factorial M32 reporter, mRNA; actives raise or lower the signal. In a few lines:
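Internal background marker read-out: RT-PCR/capillary electrophoresis fluorescence of reporter transcripts from transiently transfected HepG2 cells after 24 h chemical exposure. Activity fitted bidirectionally relative to DMSO negative control.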

Assay [14] concerns the target Hypoxia-inducible factor 1-alpha (Homo sapiens) (UniProt Q16665). The assay is described as follows: ATG_HIF1a_CIS: Attagene CIS-FACTORIAL HepG2 Assay for human Hypoxia Inducible Factor 1 (HIF1A) (AID 2282951). As to conditions: HepG2 Attagene cis-factorial HIF1a reporter transcription; actives raise or lower the signal. In a few lines: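 Fluorescence intensity of capillary-separated, 6-FAM-labelled reporter amplicons gives mRNA induction in HepG2 cells carrying transfected cis-promoter reporter units; cells exposed 24 h, responses fitted up or down from DMSO.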

In assay [15] the target is Hepatocyte nuclear factor 6 (Homo sapiens) (UniProt Q9UBC0). In words: ATG_HNF6_CIS: Attagene CIS-FACTORIAL HepG2 Assay for human Hepatocyte Nuclear Factor 6 (HNF6) (AID 2282952). As to conditions: HepG2 Attagene cis-factorial HNF6 reporter transcription; actives raise or lower the signal. In a few lines: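 Multiplexed mRNA reporter assay in transfected HepG2; 24 h dosing; RT-PCR plus capillary electrophoresis fluorescence; DMSO-referenced bidirectional curve fitting.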

For assay [16], the target named is Heat shock factor protein 1 (Homo sapiens) (UniProt Q00613). The assay is described as follows: ATG_HSE_CIS: Attagene CIS-FACTORIAL HepG2 Assay for human Heat Shock Transcription Factor 1 (HSE) (AID 2282953). Particulars: HepG2 HSE cis-reporter, Attagene RNA transcription; actives raise or lower the signal. The method, boiled down:
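HepG2 cells transfected with cis-promoter reporter units sensing endogenous transcription factor activity; reporter mRNA quantified 24 h post-dose by RT-PCR and capillary electrophoresis of 6-FAM-labelled products. Bidirectional fitting against DMSO.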

Assay [17] in a line: ATG_MRE_CIS: Attagene CIS-FACTORIAL HepG2 Assay for human Metal Responsive Element (MRE) (AID 2282954). Particulars: HepG2 MRE cis-reporter transcription, Attagene multiplex; actives raise or lower the signal. The method, boiled down:
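After a 24 h chemical exposure, transiently transfected HepG2 cells yield RNA whose reporter sequences are amplified, FAM-labelled and sized by capillary electrophoresis. Curves are fitted bidirectionally relative to DMSO.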

Assay [18] is described as follows: ATG_PBREM_CIS: Attagene CIS-FACTORIAL HepG2 Assay for human Phenobarbital-responsive Enhancer Module (PBREM) (AID 2282955). Particulars: HepG2 PBREM cis-reporter, Attagene multiplexed transcription; actives raise or lower the signal. In a few lines:
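Cells were transfected with cis-element reporter units and treated for 24 h, after which RNA was extracted and reporter transcripts measured by RT-PCR and capillary electrophoresis.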

Activity calls are given as the source filed them. How the source made its calls: active means hit-call score of the fitted dose curve at least 0.9, where 1 is the maximum; inactive means score below 0.9.

Sequence of Heat shock factor protein 1 (Homo sapiens) (Q00613 whole entry, looked up): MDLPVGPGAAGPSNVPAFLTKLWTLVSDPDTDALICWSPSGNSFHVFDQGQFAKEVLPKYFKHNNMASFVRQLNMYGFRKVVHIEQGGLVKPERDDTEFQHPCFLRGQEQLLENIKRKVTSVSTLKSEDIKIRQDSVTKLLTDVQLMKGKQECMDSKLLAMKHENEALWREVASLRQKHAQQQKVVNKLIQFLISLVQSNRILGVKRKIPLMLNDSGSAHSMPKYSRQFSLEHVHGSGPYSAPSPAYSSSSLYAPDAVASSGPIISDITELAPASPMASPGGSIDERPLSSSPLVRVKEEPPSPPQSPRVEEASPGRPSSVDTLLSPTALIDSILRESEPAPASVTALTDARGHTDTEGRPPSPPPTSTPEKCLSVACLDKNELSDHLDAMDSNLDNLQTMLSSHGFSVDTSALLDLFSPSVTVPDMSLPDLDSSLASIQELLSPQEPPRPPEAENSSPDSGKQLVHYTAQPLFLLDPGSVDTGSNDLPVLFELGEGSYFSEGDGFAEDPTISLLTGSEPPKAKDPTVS
Sequence of Hypoxia-inducible factor 1-alpha (Homo sapiens) (Q16665 whole entry, looked up): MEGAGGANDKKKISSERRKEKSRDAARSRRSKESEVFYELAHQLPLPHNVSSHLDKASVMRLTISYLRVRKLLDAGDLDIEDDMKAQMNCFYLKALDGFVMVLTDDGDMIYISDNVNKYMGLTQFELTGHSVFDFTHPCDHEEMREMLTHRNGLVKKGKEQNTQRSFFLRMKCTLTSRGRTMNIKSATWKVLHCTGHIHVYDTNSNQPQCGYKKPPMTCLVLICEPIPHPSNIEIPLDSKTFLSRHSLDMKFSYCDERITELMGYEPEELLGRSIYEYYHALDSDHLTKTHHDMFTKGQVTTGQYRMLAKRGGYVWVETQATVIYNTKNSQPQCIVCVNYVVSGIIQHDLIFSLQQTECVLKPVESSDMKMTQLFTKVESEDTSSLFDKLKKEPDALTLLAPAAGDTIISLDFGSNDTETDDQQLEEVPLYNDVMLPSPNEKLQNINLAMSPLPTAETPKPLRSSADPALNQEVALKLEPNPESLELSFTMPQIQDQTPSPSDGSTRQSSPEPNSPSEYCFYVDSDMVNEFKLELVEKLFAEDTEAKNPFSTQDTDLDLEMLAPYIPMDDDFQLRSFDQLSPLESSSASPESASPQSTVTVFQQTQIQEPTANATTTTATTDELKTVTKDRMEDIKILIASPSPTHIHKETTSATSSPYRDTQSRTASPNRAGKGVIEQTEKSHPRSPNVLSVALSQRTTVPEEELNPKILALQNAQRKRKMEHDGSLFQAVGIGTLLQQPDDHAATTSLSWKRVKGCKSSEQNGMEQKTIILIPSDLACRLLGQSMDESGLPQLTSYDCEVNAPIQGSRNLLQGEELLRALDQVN
Sequence of Bile acid receptor (Homo sapiens) (Q96RI1 whole entry, looked up, the tested form may be a part): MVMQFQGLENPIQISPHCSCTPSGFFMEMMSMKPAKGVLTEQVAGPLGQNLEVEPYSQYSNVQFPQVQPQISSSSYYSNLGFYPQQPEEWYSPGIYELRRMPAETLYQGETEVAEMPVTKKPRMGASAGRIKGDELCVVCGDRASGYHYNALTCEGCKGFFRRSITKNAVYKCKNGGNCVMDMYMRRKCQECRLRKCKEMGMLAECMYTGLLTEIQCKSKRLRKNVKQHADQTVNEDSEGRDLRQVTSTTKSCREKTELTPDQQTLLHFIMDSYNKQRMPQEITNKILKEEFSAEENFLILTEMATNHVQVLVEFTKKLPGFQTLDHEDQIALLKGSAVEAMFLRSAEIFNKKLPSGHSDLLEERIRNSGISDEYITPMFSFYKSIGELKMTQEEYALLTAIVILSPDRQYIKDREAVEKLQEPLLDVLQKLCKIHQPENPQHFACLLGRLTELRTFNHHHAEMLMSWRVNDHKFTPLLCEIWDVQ
Sequence of Hepatocyte nuclear factor 6 (Homo sapiens) (Q9UBC0 whole entry, looked up): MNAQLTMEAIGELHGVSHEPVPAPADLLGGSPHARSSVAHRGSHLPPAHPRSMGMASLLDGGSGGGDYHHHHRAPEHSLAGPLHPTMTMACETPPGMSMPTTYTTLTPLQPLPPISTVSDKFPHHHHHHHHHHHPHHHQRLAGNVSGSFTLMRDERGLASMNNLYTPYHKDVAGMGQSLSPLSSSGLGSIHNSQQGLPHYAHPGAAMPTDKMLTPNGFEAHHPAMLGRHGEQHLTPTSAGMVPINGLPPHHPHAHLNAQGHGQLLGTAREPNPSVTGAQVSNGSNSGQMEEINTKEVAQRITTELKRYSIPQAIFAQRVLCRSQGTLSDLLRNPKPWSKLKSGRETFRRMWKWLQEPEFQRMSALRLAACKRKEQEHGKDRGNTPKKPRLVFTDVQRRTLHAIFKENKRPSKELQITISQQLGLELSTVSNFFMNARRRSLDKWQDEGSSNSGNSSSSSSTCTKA
Sequence of Hepatocyte nuclear factor 3-beta (Homo sapiens) (Q9Y261 whole entry, looked up): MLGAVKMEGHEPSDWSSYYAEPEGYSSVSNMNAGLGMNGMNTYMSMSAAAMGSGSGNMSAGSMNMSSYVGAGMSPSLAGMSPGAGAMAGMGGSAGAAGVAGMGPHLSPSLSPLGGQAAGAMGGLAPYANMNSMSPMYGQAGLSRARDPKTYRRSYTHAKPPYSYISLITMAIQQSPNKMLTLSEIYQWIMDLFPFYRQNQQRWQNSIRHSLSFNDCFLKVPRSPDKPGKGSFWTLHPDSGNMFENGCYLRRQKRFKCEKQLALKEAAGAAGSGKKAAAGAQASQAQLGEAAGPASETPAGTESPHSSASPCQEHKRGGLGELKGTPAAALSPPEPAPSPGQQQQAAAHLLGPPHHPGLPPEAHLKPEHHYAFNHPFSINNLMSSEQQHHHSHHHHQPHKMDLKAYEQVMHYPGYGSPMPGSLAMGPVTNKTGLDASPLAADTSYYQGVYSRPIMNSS

As to `CC1=C2C[C@H]3[C@@H](CC=C4C[C@@H](O)CC[C@@]43C)[C@@H]2CC[C@]12O[C@@H]1C[C@H](C)CN[C@H]1[C@H]2C`, the result in assay [1], in assay [2], in [3], in [4], in assay [5] and in [7] was inactive. Besides, the outcome in [8], in assay [9], in assay [11], in assay [12], in [13] and in assay [14] was inactive. Besides, the compound was classed as inactive in [15], in assay [16] and in assay [18]. Moreover, the values for the AC50 in assay [6], in [10] and in [17] were 13 µM (active), 8.12 µM (active) and 16.1 µM (active), respectively.

`CN(C)c1nc(=O)n(C2CCCCC2)c(=O)n1C`: the outcome in assay [1], in assay [2], in assay [3], in assay [4], in [5] and in [6] was inactive. Besides, the compound was classed as inactive in assay [7], in assay [8], in assay [9], in assay [10], in assay [12] and in assay [13]. In addition, the outcome in assay [14], in assay [15], in assay [16], in assay [17] and in assay [18] was inactive.

Take `Cc1cc2c3c(c1)C(c1ccccc1)=N[C@@H](NC(=O)c1ccncc1)C(=O)N3CC2`: the result in assay [1], in assay [2], in assay [4], in [6], in [7] and in [8] was inactive. Moreover, the compound was classed as inactive in [9], in assay [10], in assay [13], in assay [15] and in [16]. Besides, the half-maximal activity concentration (AC50) in assay [3] is 42.8 µM (active); in assay [5], 153 µM (active); in [12], 102 µM (active); in [14], 72.4 µM (active); in assay [17], 77.1 µM (active); in [18], 3.47 µM (active).

Take `Clc1ccc(C(Cl)(Cl)Cl)cc1`: the result in assay [1], in [2], in assay [3], in assay [4], in assay [5] and in assay [6] was inactive. The result in assay [7], in assay [8], in assay [9], in [10], in [11] and in assay [12] was inactive. The compound was classed as inactive in [13], in [14], in assay [15], in [16] and in assay [17].

Turning to `ClC1=C(Cl)[C@]2(Cl)[C@@H]3[C@@H]4C[C@@H]([C@H]5O[C@@H]45)[C@@H]3[C@@]1(Cl)C2(Cl)Cl`, the result in assay [1], in [2], in [3], in assay [5], in [6] and in [7] was inactive. Also, the result in assay [8], in assay [9], in [11], in [13], in assay [14] and in assay [15] was inactive. The outcome in assay [16] was inactive. For the same compound, the AC50 in assay [4] was 1.04 µM (active); in assay [12], 80.5 µM (active); in assay [17] it was 46.5 µM (active).

On to `CCNc1nc(NC(C)C)nc(SC)n1`, for which the result in assay [1], in assay [2], in assay [3], in [5], in assay [6] and in [7] was inactive. Further, the compound was called inactive in assay [8], in assay [9], in assay [12], in [13], in [14] and in [15]. Moreover, the compound was classed as inactive in assay [16], in assay [17] and in assay [18].
